# Assay results as given in PubChem BioAssay.
# The list shows a part of the results. Active and inactive are the calls of the source.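 The calls were made as follows, unless noted: active = mean inhibition above about 50% in the one-dose retest (limit read from the data); inactive = the rest.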
# What was measured:
# [1] = PMA/ionomycin-induced NF-kB reporter inhibitors, Jurkat retest, confirmation, T-cell NF-kB inhibitor project, cell-based, luminescence, single concentration (AID 435020;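 active = inhibition reaching about 45% at 4 µM in either replicate, limit read from the data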;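 also: plate controls were PMA/ionomycin stimulated DMSO wells for no effect and unstimulated DMSO wells for full effect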); details: Jurkat NF-kB luciferase, 16 h, at 4 µM, stronger effect = higher value
# [2] = target: Sentrin-specific protease 8 (Homo sapiens) (UniProt Q96LD8); assay: SENP8 protease inhibitors, retest, confirmation, biochemical, luminescence, single concentration (AID 488912;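 active = mean inhibition across replicates above about 50%, limit read from the data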); details: Recombinant SENP8, Z-RLRGG-aminoluciferin luminescence, 60 min; at 12.5 µM; stronger effect = higher value
# Chain of Sentrin-specific protease 8 (Homo sapiens) (Q96LD8 whole entry, looked up): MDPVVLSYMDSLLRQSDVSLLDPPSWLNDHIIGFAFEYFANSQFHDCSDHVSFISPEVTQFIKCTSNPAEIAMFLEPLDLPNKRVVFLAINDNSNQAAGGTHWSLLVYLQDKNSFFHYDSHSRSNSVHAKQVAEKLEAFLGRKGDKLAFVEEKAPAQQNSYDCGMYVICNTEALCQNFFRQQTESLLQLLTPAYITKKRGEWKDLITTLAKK
# [3] = target: Sentrin-specific protease 6 (Homo sapiens) (UniProt Q9GZR1); assay: SENP6 protease inhibitors, confirmation, biochemical, luminescence, single concentration (AID 488915); details: recombinant SENP6, Z-RLRGG-aminoluciferin luminescence; at 12.5 µM; stronger effect = higher value
# Chain of Sentrin-specific protease 6 (Homo sapiens) (Q9GZR1 628-1112 limits assumed): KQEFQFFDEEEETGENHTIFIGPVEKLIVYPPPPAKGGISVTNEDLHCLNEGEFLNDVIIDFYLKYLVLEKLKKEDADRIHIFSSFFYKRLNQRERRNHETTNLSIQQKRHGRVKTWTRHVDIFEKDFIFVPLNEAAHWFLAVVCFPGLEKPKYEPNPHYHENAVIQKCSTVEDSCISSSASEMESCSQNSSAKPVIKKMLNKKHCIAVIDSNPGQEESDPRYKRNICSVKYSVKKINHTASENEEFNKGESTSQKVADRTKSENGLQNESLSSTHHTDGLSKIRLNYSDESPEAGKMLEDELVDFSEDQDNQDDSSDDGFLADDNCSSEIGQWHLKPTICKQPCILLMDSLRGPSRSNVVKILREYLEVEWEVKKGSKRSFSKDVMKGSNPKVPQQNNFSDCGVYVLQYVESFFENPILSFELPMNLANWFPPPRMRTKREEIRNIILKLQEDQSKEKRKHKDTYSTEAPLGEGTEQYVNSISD
# [4] = target: Sentrin-specific protease 7 (Homo sapiens) (UniProt Q9BQF6); assay: SENP7 protease inhibitors, retest, confirmation, biochemical, luminescence, single concentration (AID 488917); details: recombinant SENP7, Z-RLRGG-aminoluciferin luminescence, 40 min; at 12.5 µM; stronger effect = higher value
# Chain of Sentrin-specific protease 7 (Homo sapiens) (Q9BQF6 706-1050 limits assumed): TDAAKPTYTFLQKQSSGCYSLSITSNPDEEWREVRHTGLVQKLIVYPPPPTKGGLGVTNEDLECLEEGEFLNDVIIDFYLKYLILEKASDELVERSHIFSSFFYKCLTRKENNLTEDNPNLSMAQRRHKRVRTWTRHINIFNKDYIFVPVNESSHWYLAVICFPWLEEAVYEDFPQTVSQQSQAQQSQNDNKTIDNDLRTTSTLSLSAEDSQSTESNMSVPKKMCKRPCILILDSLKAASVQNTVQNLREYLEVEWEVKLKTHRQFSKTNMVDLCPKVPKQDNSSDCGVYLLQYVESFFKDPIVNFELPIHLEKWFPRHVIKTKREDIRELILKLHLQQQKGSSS
# [5] = target: Caspase-3 (Homo sapiens) (UniProt P42574); assay: caspase-3 protease inhibitors, confirmation, selectivity assay for SENP inhibitor project, biochemical, single concentration (AID 488918;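 active = mean inhibition above about 50%, limit read from the data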;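 also: plate controls were enzyme with DMSO for no effect and wells without caspase-3 for full effect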); details: purified caspase-3, Z-DEVD-aminoluciferin luminescence, 60 min; at 12.5 µM; stronger effect = higher value
# Chain of Caspase-3 (Homo sapiens) (P42574 28-227 limits assumed): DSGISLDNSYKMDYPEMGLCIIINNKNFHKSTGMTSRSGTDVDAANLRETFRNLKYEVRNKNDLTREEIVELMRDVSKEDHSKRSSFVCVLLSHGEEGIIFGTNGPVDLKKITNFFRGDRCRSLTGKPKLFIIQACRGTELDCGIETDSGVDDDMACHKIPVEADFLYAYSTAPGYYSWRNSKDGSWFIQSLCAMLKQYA
# [6] = luciferase luminescence interference by compounds, confirmation, artefact control for SENP inhibitor project, biochemical, single concentration, SENP8 reaction pre-completed (AID 488919;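 active = mean inhibition above about 50% when retested at one dose, limit read from the data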;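 also: plate controls were DMSO wells with completed reaction for no effect and substrate without enzyme for full effect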); details: Pre-incubated SENP8/Z-RLRGG-aminoluciferin, at 12.5 µM, stronger effect = higher value
# [7] = activators of apoptotic CHOP UPR arm, confirmation, cell-based, CHO-CHOP luciferase reporter, single concentration (AID 463112; in the data active = activation above about 33%;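 also: 0% = DMSO wells and 100% = tunicamycin 10 µg/mL wells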); details: CHO-CHOP cells, CHOP-luciferase reporter luminescence; at 10 µM; stronger effect = higher value; percent of tunicamycin response, DMSO as zero
# [8] = target: Protein Mdm4 (Homo sapiens) + E3 ubiquitin-protein ligase Mdm2 (Homo sapiens) (UniProt O15151+Q00987); assay: retested Mdm2-MdmX interaction blockers, confirmation, cell-based, luminescence, single concentration, set 2 (AID 504601;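 active = mean inhibition of the luminescence signal across two replicates at or above 26 percent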); details: SaOS-2 split-luciferase Mdm2/MdmX complementation, at 8 µM, stronger effect = higher value
# Chain of Protein Mdm4 (Homo sapiens) + E3 ubiquitin-protein ligase Mdm2 (Homo sapiens) (O15151 whole entry, looked up): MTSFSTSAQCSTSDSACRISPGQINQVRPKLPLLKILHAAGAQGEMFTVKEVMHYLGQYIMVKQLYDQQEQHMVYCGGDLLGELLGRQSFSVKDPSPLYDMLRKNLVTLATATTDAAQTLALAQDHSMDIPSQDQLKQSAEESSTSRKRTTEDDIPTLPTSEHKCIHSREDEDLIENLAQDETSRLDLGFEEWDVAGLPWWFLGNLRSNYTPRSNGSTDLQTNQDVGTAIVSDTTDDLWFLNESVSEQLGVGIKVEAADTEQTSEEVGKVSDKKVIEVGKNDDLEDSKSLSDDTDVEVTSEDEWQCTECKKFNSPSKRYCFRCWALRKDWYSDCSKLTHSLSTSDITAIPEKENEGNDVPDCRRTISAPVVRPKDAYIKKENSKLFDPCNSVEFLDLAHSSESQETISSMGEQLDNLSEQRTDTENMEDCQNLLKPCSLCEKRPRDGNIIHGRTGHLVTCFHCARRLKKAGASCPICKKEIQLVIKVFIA
# Chain of Protein Mdm4 (Homo sapiens) + E3 ubiquitin-protein ligase Mdm2 (Homo sapiens) (Q00987 whole entry, looked up): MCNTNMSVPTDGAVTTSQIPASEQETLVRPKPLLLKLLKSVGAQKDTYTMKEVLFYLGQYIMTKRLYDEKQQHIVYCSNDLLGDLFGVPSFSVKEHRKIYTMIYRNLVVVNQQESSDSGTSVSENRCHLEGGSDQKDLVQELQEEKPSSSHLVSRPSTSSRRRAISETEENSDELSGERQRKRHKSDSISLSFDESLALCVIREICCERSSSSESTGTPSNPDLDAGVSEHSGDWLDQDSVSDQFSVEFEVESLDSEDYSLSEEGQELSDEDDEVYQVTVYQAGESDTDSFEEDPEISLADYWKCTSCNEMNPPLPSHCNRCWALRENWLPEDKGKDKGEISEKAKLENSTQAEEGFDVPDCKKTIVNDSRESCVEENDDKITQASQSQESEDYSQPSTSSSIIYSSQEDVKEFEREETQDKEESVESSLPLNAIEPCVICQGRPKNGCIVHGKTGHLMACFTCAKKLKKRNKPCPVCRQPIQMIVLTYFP
# [9] = inhibition of Brca1/Bard1 split-luciferase complementation, confirmation, counter-screen for Mdm2/MdmX interaction inhibitor project, luminescence, single concentration (AID 504668; call rule not given here); details: Brca1/Bard1 bimolecular luciferase complementation counterscreen, at 8 µM, stronger effect = higher value
# [10] = HIF-2a reporter inhibitor retest, confirmation, luminescence, 786-0 RCC cells (AID 651580;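 active = mean inhibition across four replicates of at least 40 percent at the single tested concentration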); details: HIF-2a luciferase reporter luminescence, overnight, at 18.8 µM, stronger effect = higher value
# [11] = HIF-1a luciferase reporter signal reduction – MiaPaCa-2 cells, single concentration, counter-screen for HIF-2a inhibitor project, confirmation (AID 651589;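 active = mean inhibition of the reporter signal across four replicates at the single tested dose of 50% or more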); details: MiaPaCa-2 HIF-1a luciferase reporter, desferoxamine, overnight; at 18.8 µM; stronger effect = higher value
# [12] = Peg3 promoter reporter inhibitors, retest, confirmation, cell-based, HeLa, luciferase reporter, single concentration (AID 602417;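 active = at 20 µM dose, 40% or more inhibition averaged across four replicates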); details: HeLa PEG-Prom luciferase reporter, luminescence, overnight; at 20 µM; stronger effect = higher value
# [13] = inhibitors of PAF-induced NF-kB signaling, retest, confirmation, cell-based, GFP fluorescence, single concentration (AID 602472; in the data active = inhibition above about 40%;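 also: stimulus PAF is a Pseudomonas aeruginosa filtrate and not platelet activating factor; plate controls were DMSO wells with stimulus for no effect and unstimulated DMSO wells for full effect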); details: KKLEB CF airway cells, overnight, at 5 µM, stronger effect = higher value
# [14] = inhibitors of PAF-induced NFkB signaling in CF airway cells, dose response, cell-based, uHTS hits, panel, cytotoxicity readout (AID 624344); details: CF bronchial epithelial cells, PAF-induced NFkB reporter inhibition, with PAF, run 1; at 79 µM (top of the series) unless noted
# [15] = as above; details: CF bronchial epithelial cells, PAF-induced NFkB reporter inhibition, with PAF, run 2; at 79 µM (top of the series) unless noted
structure (smiles),measurement,setting,value
CCC(=O)Nc1ccc2nn(-c3ccc(F)cc3)nc2c1,inhibition,[1],-119% (inactive)
same,inhibition,[2],18.1% (inactive)
same,inhibition,[3],38.2% (inactive)
same,inhibition,[4],46.4% (inactive)
same,inhibition,[5],32.5% (inactive)
same,inhibition,[6],3.4% (inactive)
COc1cc(SC)ccc1C(=O)NCCOc1ccccc1Cl,inhibition,[1],-81.7% (inactive)
Cc1noc(C)c1/C=N/Nc1ccc2ccccc2n1,inhibition,[1],-102% (inactive)
same,inhibition,[2],-12.5% (inactive)
same,inhibition,[3],-9% (inactive)
same,inhibition,[4],6.7% (inactive)
same,inhibition,[5],6.2% (inactive)
same,inhibition,[6],-1.9% (inactive)
O=[N+]([O-])c1ccccc1S(=O)(=O)Nc1cccc2cccnc12,inhibition,[1],33.1% (inactive)
same,activation,[7],656% (active)
same,inhibition,[8],102% (active)
COc1ccc(NC(=O)/C(Cl)=C(/Cl)S(=O)Cc2ccc(C)cc2)cn1 (configuration not stated),inhibition,[1],100% (active)
O=C(COC(=O)c1ccc(F)cc1)NCC1COc2ccccc2O1 (configuration not stated),inhibition,[1],12.1% (inactive)
C[C@@H]1C[C@@H]2O[C@H]2/C=C\C=C\C(=O)Cc2c(Cl)c(O)cc(O)c2C(=O)O1,inhibition,[1],96.4% (active)
same,activation,[7],134% (active)
same,inhibition,[9],33.8% (active)
O=C(Nc1ccc(-c2nnc(-c3ccccc3)o2)cc1)C1CCCO1 (configuration not stated),inhibition,[1],-47.8% (inactive)
same,inhibition,[2],28.8% (inactive)
same,inhibition,[3],21.4% (inactive)
same,inhibition,[4],38.3% (inactive)
same,inhibition,[5],38.8% (inactive)
same,inhibition,[6],8.6% (inactive)
CCOc1cccc(/C=C/c2ccc3ccccc3n2)c1OC(C)=O,inhibition,[1],-131% (inactive)
CCn1c(/C=C/c2ccc([N+](=O)[O-])o2)nc2ccccc2c1=O,inhibition,[1],23.7% (inactive)
same,activation,[7],14.3% (inactive)
same,inhibition,[10],-36.9% (inactive)
same,inhibition,[11],105% (active)
COc1ccc(Nc2nc(-c3ccccc3)cs2)cc1,inhibition,[1],-140% (inactive)
same,inhibition,[2],49.3% (inactive)
same,inhibition,[3],89.6% (active)
same,inhibition,[4],100% (active)
same,inhibition,[5],83.7% (active)
same,inhibition,[6],53.8% (active)
O=C(c1cnn(-c2ccc(Cl)cc2)c1)c1ccccc1O,inhibition,[1],-109% (inactive)
same,inhibition,[2],11.7% (inactive)
same,inhibition,[3],95.3% (active)
same,inhibition,[4],78.6% (active)
same,inhibition,[5],73.5% (active)
same,inhibition,[6],56.5% (active)
Cc1ccc(N/C=C/C(=O)c2ccccc2)cc1C,inhibition,[1],3.3% (inactive)
same,inhibition,[2],34.5% (inactive)
same,inhibition,[3],73.8% (active)
same,inhibition,[4],91.5% (active)
same,inhibition,[5],78.6% (active)
same,inhibition,[6],13.8% (inactive)
Cc1ccc2cc3cc(C(=O)N4CCCCCC4)oc3nc2c1,inhibition,[1],-90.9% (inactive)
same,inhibition,[2],41.9% (inactive)
same,inhibition,[3],47.9% (inactive)
same,inhibition,[4],79.7% (active)
same,inhibition,[5],62.2% (active)
same,inhibition,[6],47.7% (inactive)
CCc1ccc2oc(-c3ccc(N)cc3)nc2c1,inhibition,[1],-126% (inactive)
same,inhibition,[2],94.5% (active)
same,inhibition,[3],94.8% (active)
same,inhibition,[4],100% (active)
same,inhibition,[5],84.1% (active)
same,inhibition,[6],94.5% (active)
O=[N+]([O-])c1ccc2oc(-c3cccc(O)c3)nc2c1,inhibition,[1],-113% (inactive)
same,inhibition,[2],90.4% (active)
same,inhibition,[3],90.4% (active)
same,inhibition,[4],99% (active)
same,inhibition,[5],85.8% (active)
same,inhibition,[6],84.4% (active)
Cc1csc(SCC(=O)Nc2sccc2C#N)n1,inhibition,[1],-98.6% (inactive)
same,inhibition,[2],93.1% (active)
same,inhibition,[3],96.1% (active)
same,inhibition,[4],101% (active)
same,inhibition,[5],97.1% (active)
same,inhibition,[6],94.4% (active)
COc1ccc(Nc2cc(C)nc(-n3nc(C)cc3C)n2)cc1,inhibition,[1],64.7% (active)
same,activation,[7],2.6% (inactive)
O=C(Nc1ccc2c(c1)CCC2)c1ccc(Br)s1,inhibition,[1],-177% (inactive)
same,inhibition,[2],44.7% (inactive)
same,inhibition,[3],70.8% (active)
same,inhibition,[4],73.3% (active)
same,inhibition,[5],47% (inactive)
same,inhibition,[6],24.2% (inactive)
CC(=O)Nc1cccc(-c2csc(Nc3cccc(C)n3)n2)c1,inhibition,[1],-67.1% (inactive)
same,inhibition,[2],6.1% (inactive)
same,inhibition,[3],93.9% (active)
same,inhibition,[4],102% (active)
same,inhibition,[5],75.7% (active)
same,inhibition,[6],94.2% (active)
Cn1nccc1C(=O)NC1CCCc2c1cnn2-c1ccc(F)cc1F (configuration not stated),inhibition,[1],76.3% (active)
COc1cc(NS(=O)(=O)c2ccc3ccccc3c2)c2ncccc2c1,inhibition,[1],2.5% (inactive)
same,activation,[7],689% (active)
same,inhibition,[12],43% (active)
O=C1CC(c2cccc(Cl)c2)CC(O)=C1C=Nc1ccccc1 (configuration not stated),activation,[7],70.8% (active)
COc1ccc(C2=Nn3c(nnc3-c3ccccc3OC)SC2)cc1OC1CCCC1,inhibition,[1],58% (active)
same,inhibition,[13],98.4% (active)
same,inhibition,[14],98.7%
same,inhibition,[15],118% [at 39.5 µM]
